Each structure is given as a SMILES string. Values joined by “and” are separate entries in the source; they are usually repeats but may differ in a detail not shown here. Equal values may be shown once. Inconclusive results are not listed. Where a call stands in place of a potency, no number is given. The source holds several records for some structures; these can differ, active in one and inactive in another. Active and inactive are the calls of the source. The call rests on the fitted dose curve; in most records, active means well fitted activation curve with a large enough effect in the repeat runs; inconclusive means weak or mixed curves; inactive means flat fitted curve, though single readings scatter.

The nature of one assay: A CellTox Green Cytotoxicity Assay to monitor cytotoxicity in HepG2 cells - 0 hour (AID 1224882). Further: nearly all actives have a fitted effect of over 35% in size. The note with it: CellTox Green fluorescence; series mostly up to 76.8 µM. In outline: (§1)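 HepG2 cells, 600/well, preincubated 5 h with CellTox Green dye, then exposed to Tox21 compounds in DMSO at 37 C for up to 40 h. Dead-cell DNA fluorescence read at the indicated time point.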
As to `CC(C)(c1ccccc1)c1ccc(O)cc1`, the Potency result was “inactive”.

In the case of `N#Cc1nn(-c2c(Cl)cc(C(F)(F)F)cc2Cl)c(N)c1S(=O)C(F)(F)F` (stereo not given), the Potency result is “inactive”.

Take `COc1ccc(CO)cc1`: the Potency result was “inactive”.

As to `ClCc1ccccn1`, the Potency entry is “inactive”.

With `CC(C)=CC1C(C(=O)OCN2C(=O)C3=C(CCCC3)C2=O)C1(C)C` (stereo not given), the Potency entry was “inactive”.

For `COP(=S)(OC)Oc1ccc(S(=O)(=O)N(C)C)cc1`, the Potency result was “inactive”.

Regarding `N#CCCCCC#N`, the Potency result is “inactive”.

For the compound `COC(=O)Nc1nc2ccccc2[nH]1`, the Potency result was “inactive”.

Consider `C[C@]12CC[C@H]3[C@@H](CCC4=CC(=O)CC[C@@H]43)[C@@H]1CC[C@@H]2O`, for which the Potency entry was “inactive”.

For the compound `O=[N+]([O-])c1ccc(Cl)c([N+](=O)[O-])c1`, the Potency entry is “inactive”.

Consider `CCC(=O)Nc1ccc(Cl)c(Cl)c1`, for which the Potency result is “inactive”.

`Oc1ccc(Cl)cc1Cl`: the Potency result was “inactive”.

A short description of a further assay: A CellTox Green Cytotoxicity Assay to monitor cytotoxicity in HepG2 cells - 32 hour (AID 1224883). Further: nearly all actives have a fitted effect of over 50% in size. Further: potency means the concentration at half of the fitted maximal effect. The note with it: CellTox Green fluorescence; series mostly up to 76.8 µM. Put shortly: as §1
As for `CC(C)=CC1C(C(=O)OCc2cccc(Oc3ccccc3)c2)C1(C)C` (stereo not given), the Potency entry is “inactive”.

As for `CNC(=O)Oc1cccc2c1OC(C)(C)C2`, the Potency result was “inactive”.

In the case of `CN(C)c1ccccc1`, the Potency entry is “inactive”.

In the case of `Cc1ccc([N+](=O)[O-])cc1`, the Potency result is “inactive”.

For the compound `CSc1nc(NC(C)C)nc(NC(C)C)n1`, the Potency entry is “inactive”.

For `CNC(=O)CSP(=S)(OC)OC`, the Potency result was “inactive”.

As for `CCCCCCCCCc1ccc(O)cc1`, the Potency is 39.3 µM (active) and 34.7 µM (active).

For the compound `C[N+](C)(C)CC(=O)O`, the Potency result was “inactive”.

For the compound `Oc1ccc(Cl)cc1Cc1ccccc1`, the Potency entry was “inactive and 33.1 µM (active)”.

As for `CS(=O)(=O)NC(=O)c1cc(Oc2ccc(C(F)(F)F)cc2Cl)ccc1[N+](=O)[O-]`, the Potency entry is “inactive”.

Take `NC(=O)CN1CCCC1=O`: the Potency entry was “inactive”.

For `CC1(C)C(C(=O)OC(C#N)c2cccc(Oc3ccccc3)c2)C1(C)C` (stereo not given), the Potency result was “inactive”.

As to `O=P(OCCCl)(OCCCl)OCCCl`, the Potency result was “inactive”.

As for `OCCOCCO`, the Potency entry is “inactive”.

As for `O=C(O)c1nn(Cc2ccc(Cl)cc2Cl)c2ccccc12`, the Potency result was “inactive and 95.2 nM (active)”.

Regarding `O=C1CCCO1`, the Potency result was “inactive”.

Consider `CC(C)(C#N)N=NC(C)(C)C#N`, for which the Potency entry is “inactive”.

For the compound `CCOP(=S)(OCC)SCn1c(=O)oc2cc(Cl)ccc21`, the Potency entry is “inactive”.

`CCCCCCCCCC(CC)c1ccc(S(=O)(=O)O)cc1` (stereo not given): the Potency was 54.9 µM (active) and 21.3 µM (active) and 38.9 µM (active).

As to `ClC(Cl)(Cl)Br`, the Potency result is “inactive”.

Take `CCCCOC(=O)COC(=O)c1ccccc1C(=O)OCCCC`: the Potency result is “inactive”.

Consider `Nc1ccc2ccccc2c1`, for which the Potency entry is “inactive”.

Consider `Cn1c(-c2ccccc2)cc(-c2ccccc2)[n+]1C`, for which the Potency result is “inactive”.

Turning to `ClCC(Cl)CCl`, the Potency result is “inactive”.

With `CCOP(=O)(OCC)OCC`, the Potency entry was “inactive”.

Regarding `C[C@]12CCC(=O)C=C1CC[C@@H]1[C@@H]2CC[C@@]2(C)[C@H]1CC[C@]2(C)O`, the Potency is 22.1 µM (active).

In the case of `CC(C)(c1ccccc1)c1ccc(O)cc1`, the Potency was 48.6 µM (active) and 24.5 µM (active).

Regarding `N#Cc1nn(-c2c(Cl)cc(C(F)(F)F)cc2Cl)c(N)c1S(=O)C(F)(F)F` (stereo not given), the Potency result is “inactive”.

Regarding `COc1ccc(CO)cc1`, the Potency result is “inactive”.

Consider `ClCc1ccccn1`, for which the Potency entry is “inactive”.

On to `CC(C)=CC1C(C(=O)OCN2C(=O)C3=C(CCCC3)C2=O)C1(C)C` (stereo not given), for which the Potency entry was “inactive”.

As for `COP(=S)(OC)Oc1ccc(S(=O)(=O)N(C)C)cc1`, the Potency entry is “inactive”.

Regarding `N#CCCCCC#N`, the Potency entry is “inactive”.

Turning to `COC(=O)Nc1nc2ccccc2[nH]1`, the Potency was 6.17 µM (active) and inactive.

For `C[C@]12CC[C@H]3[C@@H](CCC4=CC(=O)CC[C@@H]43)[C@@H]1CC[C@@H]2O`, the Potency entry is “inactive”.

For the compound `O=[N+]([O-])c1ccc(Cl)c([N+](=O)[O-])c1`, the Potency was 35.2 µM (active) and 24.5 µM (active).

On to `CCC(=O)Nc1ccc(Cl)c(Cl)c1`, for which the Potency result was “inactive”.

As to `Oc1ccc(Cl)cc1Cl`, the Potency entry is “inactive”.

Source of the values: PubChem BioAssay (Tox21).
